Hits are enriched below; roughly 3.8% of the tested compounds scored in any of these assays.
H9c2 protect: myocardial damage modulation in H9c2 cells. H9c2 cardiomyocytes, H2O2 injury protection, ATPLite, 2 h. AID 588492. 360,000 tested, 0.63% active. protection from H2O2 cell death, % at 20 µM;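 active = compounds giving at least 50% protection of heart cells from peroxide-induced death in the single-dose screen, raw or plate-pattern-corrected value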
FAS TE block: FAS thioesterase (human) inhibition; recombinant FAS-TE, OMFH fluorogenic substrate, fluorescence endpoint; inhibition, % at 15 µM; 360,000 tested, 0.67% active; AID 602261;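 active = compounds whose normalised, plate-corrected inhibition of enzyme fluorescence in the single-dose primary screen is 50% or more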
MPTP block: permeability transition pore inhibition; isolated mouse mitochondria, Ca2+ swelling absorbance, 30 min; inhibition, % at 10 µM; 360,000 tested, 1.4% active;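 active = inhibition of 50% or more, scaled per plate between neutral and stimulator controls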
CR mimetic SO: lowers age-related superoxide in aged yeast cells | S. cerevisiae aged cells, superoxide DHE fluorescence; stronger effect = lower value | superoxide response (% of plate mean), % at 10 µM | 330,000 tested, 0.18% active | AID 2690;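 active = superoxide response under a set limit, about three screen SD below normal, cut at about 65% in these data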;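 also: yeast aged for seven days with compound at 30 °C before DHE staining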
aDG glyco act: alpha-DG glycosylation activation; 360,000 tested, 0.22% active; activation, % at 10 µM; Pro5-aDG cells, alpha-DG glycosylation AlphaScreen (IIH6); 0% Pro5, 100% B10-LARGE cell signal;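 active = activation of at least 8% versus controls, or a plate z-score of at least 8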;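 also: Pro5 are CHO cells carrying HIG-tagged alpha-DG that lacks glycosylation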
SUMO Mot1 rescue: SUMOylation pathway inhibition by Mot1-301 growth rescue | S. cerevisiae Mot1-301 growth rescue, ATP luminescence, 38.5C; percent above DMSO median, 100 means doubled | growth rescue, % at 18.8 µM | 320,000 tested, 1% active | AID 2716;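 active = every valid replicate shows activation above 250% relative to neutral control wells; inactive = the rest, any valid replicate at or below 250%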
Yeast Mot1 SUMO: yeast SUMO pathway inhibition in dose response. S. cerevisiae Mot1-301 galactose growth, ATP luminescence, 24 h; -100 = growth of slx-deleted rescue strain. AID 493004. 2,300 tested, under 10 active. growth activity, percent, % at 42 µM. shares compounds with SUMO Mot1 rescue;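 active = Signal drops as the depositor expects, and the fitted half-maximal dose is no more than ten times the top valid tested dose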;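 also: more negative values mean stronger growth rescue toward the control strain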
FAS-TE conf: FAS thioesterase (human) inhibition, confirmation; inhibition, % at 15 µM; AID 624325; 2,300 tested, 45% active; shares compounds with FAS TE block; recombinant FAS-TE, OMFH fluorogenic substrate, fluorescence;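 active = compounds inhibiting the enzyme by at least 50% at 15 µM in any one of the replicates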
A number is an active result.

How did CCOP(=O)(OCC)C(NC(=O)c1cccc2ccccc12)C(Cl)(Cl)Cl (centres undefined) do in these assays?
H9c2 protect: inactive; FAS TE block: inactive; MPTP block: inactive; CR mimetic SO: inactive; aDG glyco act: inactive; SUMO Mot1 rescue: inactive

What do the screens show for `Cc1cccc(NC2=NCCCS2)c1`?
H9c2 protect: inactive; FAS TE block: inactive; MPTP block: inactive; CR mimetic SO: inactive; aDG glyco act: inactive; SUMO Mot1 rescue: inactive

Results for CCOC(=O)c1c(C=O)c2ccccc2n1Cc1ccccc1 ?
H9c2 protect: inactive; FAS TE block: inactive; MPTP block: inactive; CR mimetic SO: inactive; aDG glyco act: inactive; SUMO Mot1 rescue: inactive

What do the screens show for `COC(=O)C1=C(c2ccc(-c3ccccc3)c(F)c2)C[C@@H]2CC[C@H]1N2C(=O)NC1Cc2ccccc2C1`?
H9c2 protect: inactive; FAS TE block: 53; MPTP block: inactive; CR mimetic SO: inactive; aDG glyco act: inactive; SUMO Mot1 rescue: inactive; FAS-TE conf: inactive

How did Fc1ccccc1CN1Cc2ccccc2-n2nncc2C1 do in these assays?
H9c2 protect: inactive; FAS TE block: inactive; MPTP block: inactive; aDG glyco act: inactive

Results for O=[N+]([O-])c1ccc(N2CCCC2)c(F)c1Br ?
H9c2 protect: inactive; FAS TE block: inactive; MPTP block: inactive; CR mimetic SO: inactive; aDG glyco act: inactive; SUMO Mot1 rescue: inactive

How did O=C1NCN(c2ccccc2)C12CCN(C(c1cccc3ccccc13)c1nnnn1C1CCCC1)CC2 (centres undefined) do in these assays?
H9c2 protect: inactive; FAS TE block: 77; MPTP block: inactive; aDG glyco act: inactive; FAS-TE conf: inactive

What do the screens show for `CC(=O)N(C)C1=Nc2ccc(Cl)cc2C(c2ccccc2)=[N+]([O-])C1`?
H9c2 protect: inactive; FAS TE block: inactive; MPTP block: inactive; aDG glyco act: inactive

How did O=C(NC(=C(Cl)Cl)P(=O)(c1ccccc1)c1ccccc1)c1ccccc1 do in these assays?
H9c2 protect: inactive; FAS TE block: inactive; MPTP block: inactive; CR mimetic SO: inactive; aDG glyco act: inactive; SUMO Mot1 rescue: inactive

What do the screens show for `O=C1NC(=S)NC(=O)C1Cc1ccccc1O`?
H9c2 protect: inactive; FAS TE block: inactive; MPTP block: inactive; aDG glyco act: inactive

How did COC(=O)C1=C(c2ccc(C(C)=O)cc2)C[C@@H]2CC[C@H]1N2C(=O)NCC1CC1 do in these assays?
H9c2 protect: inactive; FAS TE block: inactive; MPTP block: inactive; CR mimetic SO: inactive; aDG glyco act: inactive; SUMO Mot1 rescue: inactive

Results for O=C1NCN(c2ccccc2)C12CCN(C(CCc1ccccc1)c1nnnn1-c1ccc3c(c1)OCCO3)CC2 (centres undefined) ?
H9c2 protect: inactive; FAS TE block: 65; MPTP block: inactive; aDG glyco act: inactive; FAS-TE conf: inactive

How did COc1ccc(-c2nn(CCC#N)cc2C(=O)Nc2ccc(C(C)=O)cc2)cc1[N+](=O)[O-] do in these assays?
H9c2 protect: inactive; FAS TE block: 85; MPTP block: inactive; CR mimetic SO: inactive; aDG glyco act: inactive; SUMO Mot1 rescue: inactive; FAS-TE conf: 91

How did O=c1oc2ccccc2c(O)c1C(c1ccc([N+](=O)[O-])cc1)c1c(O)c2ccccc2oc1=O do in these assays?
H9c2 protect: inactive; FAS TE block: 76; MPTP block: inactive; aDG glyco act: inactive; FAS-TE conf: 82

How did CCC(c1nnnn1-c1ccc2c(c1)OCCO2)N1CCC2(CC1)C(=O)NCN2c1ccccc1 (centres undefined) do in these assays?
H9c2 protect: inactive; FAS TE block: inactive; MPTP block: inactive; aDG glyco act: inactive

What do the screens show for `CCOP(=O)(OCC)C(NC(=O)c1cccc(C)c1)C(Cl)(Cl)Cl` (centres undefined)?
H9c2 protect: inactive; FAS TE block: inactive; MPTP block: inactive; CR mimetic SO: inactive; aDG glyco act: inactive; SUMO Mot1 rescue: 971; Yeast Mot1 SUMO: inactive

Results for COC(=O)C1=C(c2ccc(F)cc2F)C[C@@H]2CC[C@H]1N2C(=O)NCCCOC(C)C ?
H9c2 protect: inactive; FAS TE block: inactive; MPTP block: inactive; CR mimetic SO: inactive; aDG glyco act: inactive; SUMO Mot1 rescue: inactive

How did Oc1ccc(O)c2c1C1(Cl)C(Cl)=C(Cl)C2(Cl)C1(Cl)Cl do in these assays?
H9c2 protect: inactive; FAS TE block: 51; MPTP block: inactive; aDG glyco act: inactive; FAS-TE conf: 50

What do the screens show for `O=[N+]([O-])c1cccc(CN2CC=C(c3ccc(F)cc3)CC2)c1`?
H9c2 protect: inactive; FAS TE block: 57; MPTP block: inactive; CR mimetic SO: inactive; aDG glyco act: inactive; SUMO Mot1 rescue: inactive; FAS-TE conf: 53

What do the screens show for `COc1ccccc1C1C([N+](=O)[O-])=C(N)Oc2c1c(=O)oc1ccccc21` (centres undefined)?
H9c2 protect: inactive; FAS TE block: inactive; MPTP block: inactive; CR mimetic SO: inactive; aDG glyco act: inactive; SUMO Mot1 rescue: inactive

How did O=C1NCN(c2ccccc2)C12CCN(C(c1cccc3ccccc13)c1nnnn1C1CCCCC1)CC2 (centres undefined) do in these assays?
H9c2 protect: inactive; FAS TE block: inactive; MPTP block: inactive; aDG glyco act: inactive

How did COc1ccc(CN2CC=C(c3ccc(F)cc3)CC2)cc1Br do in these assays?
H9c2 protect: inactive; FAS TE block: inactive; MPTP block: inactive; CR mimetic SO: inactive; aDG glyco act: inactive; SUMO Mot1 rescue: inactive

What do the screens show for `Cc1cc(Oc2cc(NN3CCCCC3)c([N+](=O)[O-])cc2[N+](=O)[O-])ccc1[N+](=O)[O-]`?
H9c2 protect: inactive; FAS TE block: inactive; MPTP block: inactive; CR mimetic SO: inactive; aDG glyco act: inactive; SUMO Mot1 rescue: 752; Yeast Mot1 SUMO: inactive

Results for C/C(=N\N1CCCCC1c1cccnc1)c1c(O)n(C2CCCCC2)c(=S)[nH]c1=O (centres undefined) ?
H9c2 protect: inactive; FAS TE block: 70; MPTP block: inactive; CR mimetic SO: inactive; aDG glyco act: inactive; SUMO Mot1 rescue: inactive; FAS-TE conf: inactive

How did COC(=O)c1cn(C(=O)c2cccc3ccccc23)c2ccccc12 do in these assays?
H9c2 protect: inactive; FAS TE block: inactive; MPTP block: inactive; CR mimetic SO: inactive; aDG glyco act: inactive; SUMO Mot1 rescue: 490; Yeast Mot1 SUMO: inactive

What do the screens show for `COc1ccc(C(c2nnnn2-c2ccc3c(c2)OCCO3)N2CCC3(CC2)C(=O)NCN3c2ccccc2)cc1` (centres undefined)?
H9c2 protect: inactive; FAS TE block: 63; MPTP block: inactive; aDG glyco act: inactive; FAS-TE conf: inactive

Assay outcomes (PubChem)
